KCNQ2 block = rat KCNQ2 potassium channel inhibitors, primary screen, cell-based, CHO-K1, FluxOR thallium flux, B-score. Potassium voltage-gated channel subfamily KQT member 2 (Rattus norvegicus), O88943. 20 min; active compounds read low. B-score at 10 µM. actives 1.1% (n = 310,000);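 active means fluorescence ratio B-score at most minus 3 library SDs, with starting brightness B-score within 2 library SDs, cut at about -5.5 in these data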
Target sequence (O88943 whole entry, looked up): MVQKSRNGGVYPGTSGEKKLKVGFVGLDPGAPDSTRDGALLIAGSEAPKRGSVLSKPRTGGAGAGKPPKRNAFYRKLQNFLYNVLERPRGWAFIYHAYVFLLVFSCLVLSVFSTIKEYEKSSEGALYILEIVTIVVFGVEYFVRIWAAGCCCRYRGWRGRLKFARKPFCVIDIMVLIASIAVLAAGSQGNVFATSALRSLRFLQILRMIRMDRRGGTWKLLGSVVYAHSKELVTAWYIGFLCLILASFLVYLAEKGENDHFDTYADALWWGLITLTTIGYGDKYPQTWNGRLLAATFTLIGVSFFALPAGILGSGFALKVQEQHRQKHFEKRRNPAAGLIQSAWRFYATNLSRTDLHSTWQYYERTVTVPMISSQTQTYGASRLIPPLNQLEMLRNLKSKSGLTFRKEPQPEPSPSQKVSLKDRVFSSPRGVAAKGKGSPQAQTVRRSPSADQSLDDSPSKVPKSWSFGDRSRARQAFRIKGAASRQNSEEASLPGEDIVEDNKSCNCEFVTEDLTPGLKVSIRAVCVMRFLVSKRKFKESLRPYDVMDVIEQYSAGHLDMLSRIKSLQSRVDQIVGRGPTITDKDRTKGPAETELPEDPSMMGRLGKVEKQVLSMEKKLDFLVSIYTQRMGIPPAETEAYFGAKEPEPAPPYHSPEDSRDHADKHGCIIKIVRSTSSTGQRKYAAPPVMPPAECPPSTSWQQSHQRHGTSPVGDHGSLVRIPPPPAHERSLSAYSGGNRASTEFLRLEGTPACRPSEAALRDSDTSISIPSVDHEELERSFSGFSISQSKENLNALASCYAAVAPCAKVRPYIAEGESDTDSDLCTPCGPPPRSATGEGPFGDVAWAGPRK
KCNQ2 pot = potentiators of rat KCNQ2 potassium channel; Potassium voltage-gated channel subfamily KQT member 2 (Rattus norvegicus), O88943; actives 0.54% (n = 310,000); CHO-K1 KCNQ2, FluxOR thallium flux fluorescence; active compounds read high; B-score at 10 µM;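 active means fluorescence ratio B-score at least 3 SD of library B-scores, with initial fluorescence B-score within 3 of them, cut at about 5.3 in these data; same plate scores as AID 2156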;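 further: B-score of peak minus minimum over baseline fluorescence ratio after K+ and Tl+ stimulus; positive B-score means potentiation of KCNQ2 with more thallium influx and brighter signal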
KCNQ2 inh conf = rat KCNQ2 potassium channel inhibitors, confirmation, cell-based, thallium flux | shares compounds with KCNQ2 block | KCNQ2-expressing cells, inhibition; active compounds read low | activity change, negative = inhibition, % at 10 µM | actives 57% (n = 1,000);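 further: 0% = vehicle wells and values are ratio percent relative to vehicle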
KCNQ1 spec = human KCNQ1 channel inhibition, counter-screen for KCNQ2 inhibitor project, cell-based, FluxOR thallium flux | shares compounds with KCNQ2 block | KCNQ1-expressing cells, FluxOR thallium flux fluorescence; active compounds read low | activity change, negative = inhibition, % at 10 µM | actives 15% (n = 1,000) | AID 493026, 2011;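 active means activity change at least 3 SD of negative controls below their mean in both duplicate wells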;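 further: CHO cells stably transfected with KCNQ1 and depolarized by potassium stimulus; peak minus minimum fluorescence over baseline after thallium addition; 0% = vehicle negative control and -100% = blank without thallium stimulus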
CHO Tl ctr = thallium flux change in parental CHO cells, counter-screen for KCNQ2 inhibitor project | shares compounds with KCNQ2 block | active compounds read low | activity change, % at 10 µM | actives 14% (n = 1,000) | AID 493029, 2011;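 further: 0% = vehicle negative controls with stimulus buffer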
KCNQ2 inh confirm = rat KCNQ2 channel inhibitors, confirmation, cell-based, automated patch clamp, single concentration | calls only at 10 µM | shares compounds with KCNQ2 block | actives 49% (n = 550) | AID 588531, 2011 | KCNQ2-expressing cells, automated patch clamp current
* marks the source's active call; other numbers are inactive results; i = inactive; / = not tested or not shown; + = active, no number. A selection: hits, their analogues and other compounds. The true share with any hit is near 1.6%. Unless noted, how the calls were made is not given here.

SMILES | KCNQ2 block | KCNQ2 pot | KCNQ2 inh conf | KCNQ1 spec | CHO Tl ctr | others
COC(=O)C1N[C@@H]([C@@H](NC(=O)COc2ccccc2)C(=O)NC2CC2)SC1(C)C (stereo partly specified) | i | 1.5 | / | / | /
Cc1ccccc1C(=NC(=O)c1ccccc1)c1ccccc1 | -8.5* | -8.5 | -28%* | i | i | KCNQ2 inh confirm=+
Cc1c(CCOC(=O)CC23CC4CC(CC(C4)C2)C3)sc[n+]1CC(=O)c1ccc(Br)cc1 | -10* | -10 | -28%* | i | i | KCNQ2 inh confirm=+
CCOc1ccc(S(=O)(=O)NCc2ccc3c(c2)OCO3)cc1NC(C)=O | i | 1.4 | / | / | /
COc1ccc(/C=N/Nc2nc(N3CCCC3)nc(N3CCCC3)n2)cc1 | i | / | / | / | /
C[C@@H]1CC=C[C@H]2[C@H]1C(=O)N(Cc1ccccc1)[C@H]2c1ccc(C(F)(F)F)cc1 | i | / | / | / | /
CCOC(=O)c1ccc2c(c1)n(CC)c(/C=C/N(C)c1ccccc1)[n+]2CC | i | / | / | / | /
CC(C)(C)NC(=O)c1cnn(-c2ccccc2)c1NC(=O)c1ccccc1 | i | / | / | / | /
COC(=O)C1=CN(Cc2ccc(OC)cc2)C=C(C(=O)OC)C1c1ccsc1 | i | / | / | / | /
C=CCN(c1ccccc1)S(=O)(=O)c1cccc(C(=O)OCC(=O)NCCOC)c1 | i | 1.3 | / | / | /
Cc1c(C(=O)Nc2ccccc2F)sc2ncn(CC(=O)N3CCCCC3)c(=O)c12 | i | / | / | / | /
Cc1ccc(NC(=O)c2ccccc2N(C)S(=O)(=O)c2ccccc2)c(C)c1 | -8.4* | -8.4 | -34%* | i | i | KCNQ2 inh confirm=+
CCN1C(=O)[C@@H]2[C@@H](c3ccc(-c4ccc(F)cc4)cc3)N3CCCC[C@@]3(C(=O)OC)[C@@H]2C1=O | i | / | / | / | /
COc1ccc(C)cc1NC(=O)CSc1nnc2ccc(-c3cccnc3)nn12 | i | / | / | / | /
COc1ccc(NC(=O)c2cccc(N3C(=O)C4CC=C(C)CC4C3=O)c2)c(OC)c1 (stereo unspecified) | i | / | / | / | /
CCn1c(=O)c(-c2cc(=O)[nH][nH]2)c(O)c2ccccc21 | i | / | / | / | /
Clc1cccc(Cl)c1/C=C/c1nc2ccccc2[nH]1 | -8.7* | -8.7 | -36%* | -42%* | -30%* | KCNQ2 inh confirm=i
COc1ccc(C)cc1NC(=O)n1ncc2cc(Cl)ccc21 | i | 1.5 | / | / | /
Cc1ccc(Sc2ncccc2C(=O)N(C)Cc2cccs2)c(C)c1 | i | / | / | / | /
CCC(C)c1ccc(NC(=O)COC(=O)c2nc3nccc(C)n3n2)cc1 (stereo unspecified) | i | / | / | / | /
COc1ccccc1NC(=O)C(C)OC(=O)C1CCC(C(C)(C)C)CC1 (stereo unspecified) | -8.4* | -8.4 | -31%* | i | i | KCNQ2 inh confirm=i
COCCN=C1N[C@@H](c2ccccc2)C(C(=O)OC)=C(C)N1Cc1ccccc1 | i | / | / | / | /
CC(=O)Nc1ccc(S(=O)(=O)N(Cc2ccccc2)c2ccccn2)cc1 | i | / | / | / | /
CC1(C)Cc2ccccc2-c2nc(NN)[nH]c(=O)c21 | i | / | / | / | /
c1ccc(CCNc2nc(-c3ccccn3)nc3ccccc23)cc1 | -8.6* | -8.6 | -29%* | i | i | KCNQ2 inh confirm=i
SMILES | KCNQ2 block | KCNQ2 pot | KCNQ2 inh conf | KCNQ1 spec | CHO Tl ctr | others
O=[N+]([O-])c1cccc(/C=N/N2CCN(Cc3ccccc3)CC2)c1 | i | / | / | / | /
Cc1cc2oc(C(=O)N(Cc3ccc(N(C)C)cc3)CC3CCCO3)c(C)c2cc1C (stereo unspecified) | -8.6* | -8.6 | -37%* | -36%* | -34%* | KCNQ2 inh confirm=+
COc1ccc(Cl)cc1C(=O)NC(=S)Nc1ccccc1N1CCOCC1 | -12* | -12 | -28%* | i | i | KCNQ2 inh confirm=+
CC(C)[C@H](N[C@@H](C)c1ccccc1)c1c(O)ccc2ccccc12 | i | / | / | / | /
COCCn1c(=O)[nH]c2cc(C(=O)NCCc3ccc(S(N)(=O)=O)cc3)ccc2c1=O | i | 0.03 | / | / | /
C=CCSc1cc(C)nc2c(-c3ccccc3)c(C)nn12 | i | / | / | / | /
O=C(NC1CCCCC1)N(Cc1ccccc1)Cc1ccco1 | -8.1* | -8.1 | i | i | i
CN(CCCS(=O)(=O)[O-])c1ccc(/C=C/c2ccc3ccccc3[n+]2C)cc1 | i | / | / | / | /
CSC(SC)=C(C#N)C(=O)c1ccccc1 | -7.9* | -7.9 | i | i | i
COc1ccc(Cl)c2sc(N(CCN(C)C)C(=O)CCS(=O)(=O)c3ccc(C)cc3)nc12 | i | / | / | / | /
CCc1ccccc1N1C(=O)C2C3C=CC(CC3)C2C1=O (stereo unspecified) | i | 0.54 | / | / | /
COc1cc2c(C(=O)N3CCN(c4ccccc4C)CC3)c(C)oc2cc1Br | -11* | -11 | -22%* | i | i | KCNQ2 inh confirm=i
Cc1ccc(NC(=O)CSCC(=O)Nc2ccccc2C(=O)N2CCCCC2)cc1 | i | 0.38 | / | / | /
COc1cc(-c2nc3cccc(C)n3c2NCC2CCCO2)ccc1O (stereo unspecified) | -8.6* | -8.6 | i | i | i
CN1CCN(c2cc(N3CCc4ccccc4C3)c(F)cc2[N+](=O)[O-])CC1 | -6.8* | -6.8 | i | i | i
CCOC(=O)c1ccc(NC(=O)C(=O)NCC2(c3ccc(OC)cc3)CCOCC2)cc1 | i | / | / | / | /
O=C(NCc1ccco1)c1ccc(-c2ccccc2Cl)o1 | -7.1* | -7.1 | i | i | i
S=c1nccc(-c2ccc(Cl)cc2)[nH]1 | i | / | / | / | /
CCOC(=O)c1c(-c2cccs2)csc1NC(=O)CN1CC(C)OC(C)C1 (stereo unspecified) | -8.1* | -8.1 | -19%* | i | i | KCNQ2 inh confirm=i
O=C(O)/C=C/c1cccc(OCc2ccccc2)c1 | i | 0.1 | / | / | /
COc1ccc(S(=O)(=O)N2CCCCCC2)cc1C(=O)N(C)Cc1ccc(Cl)cc1Cl | -8.5* | -8.5 | i | i | i
O=c1[nH]c(-c2ccccn2)nc2sc(-c3ccccc3)cc12 | i | / | / | / | /
O=C(O)c1cc(-c2ccc(-c3c(-c4ccc5c(c4)OCO5)noc3-c3ccsc3)cc2)nc2ccccc12 | i | / | / | / | /
O=C(CC(Cc1ccccc1)c1ccco1)NC1CCCCC1 (stereo unspecified) | i | / | / | / | /
CN(CC(=O)Nc1cccc2ccccc12)C(=O)c1cccc(S(=O)(=O)N(C)C)c1 | i | / | / | / | /
COc1cc(OC)cc(C(=O)Nn2cc(C(=O)Nc3c(F)cccc3F)c3ccccc3c2=O)c1 | -6.9* | -6.9 | i | i | i
C[C@H](NC(=O)c1nc[nH]c1C(=O)NCC(=O)OCc1ccccc1)c1ccccc1 | i | / | / | / | /

From PubChem
